Test results: PubChem BioAssay (NCATS)
Where “and” joins values, the source holds several entries; their conditions need not be identical. Identical values can stand only once. Results filed as inconclusive are left out. A number with no mark means an inactive call. Calls of active or inactive are those of the source. The call rests on the fitted dose curve; in most records, active means well fitted curve in the direction sought with a large enough effect in the repeat runs; inconclusive means weak or mixed curves; inactive means no such curve, though single readings can be large; an effect the other way counts as inactive or inconclusive.

Assay: qHTS assay for small molecule agonists of the antioxidant response element (ARE) signaling pathway measured by Nrf2-dependant transcriptional activity (AID 720636);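 further: HepG2 cells with an ARE-driven luciferase reporter; % of control where 0% means no effect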
Settings: ARE-luc HepG2, Nrf2 luciferase reporter, 16 h; series mostly up to 92.4 µM; activation: at the top concentration
In short: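 ONE-Glo luminescence, read 30 min after reagent addition at room temperature, reflected ARE reporter activity in HepG2 cells that had been incubated with compound for 16 hr at 37 C in 1% dialyzed FBS.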

| SMILES | activation | Potency |
| --- | --- | --- |
| CCCCCCc1ccc(O)cc1O | 1.94% |  |
| CC(O)(P(=O)(O)O)P(=O)(O)O | -0.446% |  |
| CN(C)C(=S)SC(=S)N(C)C | 0.961% |  |
| CC/C(=C(/CC)c1ccc(O)cc1)c1ccc(O)cc1 |  | inactive |
| Cc1cc(=O)n(-c2ccccc2)n1C | 0.339% |  |
| C[C@H]1C[C@H]2[C@@H]3CCC4=CC(=O)C=C[C@]4(C)[C@@]3(Cl)[C@@H](O)C[C@]2(C)[C@@]1(O)C(=O)CO | -0.44% |  |
| CC(C)(Oc1ccc(Cl)cc1)C(=O)O | 0.653% |  |
| COC1=CC(=O)C[C@@H](C)[C@]12Oc1c(Cl)c(OC)cc(OC)c1C2=O | -2.34% |  |
| O=C(O)CCCCC(=O)O | -1.69% |  |

Assay: qHTS assay for small molecule antagonists of the retinoid-related orphan receptor gamma (ROR-gamma) signaling pathway - cell viability counter screen (AID 720652);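 further: CHO reporter cells with doxycycline-induced ROR-gamma expression; compound exposure lasted 16 hr before ATP read; on the % scale 0 is the no-effect control and ±100 the full control effect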
Settings: RORgamma reporter cell line viability counter screen; series mostly up to 92.2 µM; activity change, negative = cytotoxicity: at the top concentration
In short: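 Cytotoxicity is quantified via intracellular ATP (CellTiter-Glo luminescence) in doxycycline-induced CHO ROR response element-luciferase reporter cells treated with compound for 16 hr at 37 C, 5% CO2.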

| SMILES | activity change, negative = cytotoxicity |
| --- | --- |
| CC(C)(C)CC(C)(C)c1ccc(OCCOCC[N+](C)(C)Cc2ccccc2)cc1 | 8.91% |
| COC1=CC(=O)C[C@@H](C)[C@]12Oc1c(Cl)c(OC)cc(OC)c1C2=O | 10.7% |
| O=C(O)CCCCC(=O)O | 4.6% |
| Oc1ccc(Cl)cc1Sc1cc(Cl)ccc1O | 4.93% |

Assay: qHTS assay for small molecule agonists of the antioxidant response element (ARE) signaling pathway measured by Nrf2-dependant transcriptional activity - cell viability counter screen (AID 720653); further: on the % scale 0 is the no-effect control and ±100 the full control effect
Settings: ARE-bla HepG2 viability, CellTiter-Glo ATP luminescence, 16 h; hits give low values
In short: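 ARE-bla HepG2 cells (2,000/well) rested 5 hrs at 37C/5% CO2, then exposed to compounds in DMSO for 16 hrs. Viability was read in the same wells as intracellular ATP by luminescence, 30 min at room temperature after reagent addition.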

| SMILES | max response |
| --- | --- |
| CCCCCCc1ccc(O)cc1O | -0.701% and 2.74% |
| CC(O)(P(=O)(O)O)P(=O)(O)O | -6.37% |
| CN(C)C(=S)SC(=S)N(C)C | 4.33% |
| CC/C(=C(/CC)c1ccc(O)cc1)c1ccc(O)cc1 | 6.27% and -6.2% |
| Cc1cc(=O)n(-c2ccccc2)n1C | -4.23% |
| C[C@H]1C[C@H]2[C@@H]3CCC4=CC(=O)C=C[C@]4(C)[C@@]3(Cl)[C@@H](O)C[C@]2(C)[C@@]1(O)C(=O)CO | -20.4% |
| CC(C)(Oc1ccc(Cl)cc1)C(=O)O | 10.5% |
| COC1=CC(=O)C[C@@H](C)[C@]12Oc1c(Cl)c(OC)cc(OC)c1C2=O | 2.34% |
| O=C(O)CCCCC(=O)O | 6.35% |
